Assay outcomes deposited in PubChem BioAssay by Broad Institute.
Shown is part of a subset that was picked to be rich in hits.
Tgondii IFNg = blocks Toxoplasma gondii growth in the presence of IFN-gamma; activity change, negative = inhibition, % (concentration not given with the values); Toxoplasma gondii growth in IFN-gamma-treated host cells; active compounds read low; 69,000 tested, 3.8% active; in the data active means activity change below about -70%, passing the limit was not always enough;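 further: host cells are HeLa cells infected with Toxoplasma gondii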
Numbers without * were called inactive; ! = not confirmed by another sample.

SMILES	Tgondii IFNg
CCn1c(C2CCCN(C(=O)Cc3ccc4c(c3)OCO4)C2)nn(C)c1=O (centres undefined)	7
CCCCNC(=O)c1c(O)c2cccnc2n(-c2cccc(OC)c2)c1=O	138
COC(=O)[C@@]12OC[C@]34[C@H]([C@@H](O)[C@@H]1O)[C@@]1(C)CC(=O)C(=O)C(C)[C@@H]1C[C@H]3OC(=O)[C@H](OC(=O)/C=C(\C)C(C)C)[C@@H]24 (some centres undefined)	-89*
O=C(Cn1cccnc1=O)N1CC[C@@H](c2ccc3ccccc3c2)[C@H](O)C1	-20
NC(=O)c1cc2c(s1)-c1cc(Cl)ccc1SC2	-79*
O=C(c1cccc(Cl)c1F)N1CCOC2(CNCCOC2)C1 (centres undefined)	2
Cc1ccc(CC(=O)N2CCC(C)(C(=O)NCc3ccc(F)cc3F)CC2)cc1	19
CC(C)Cn1cnc2nnc3ccc(C(=O)CCN4CCOCC4)cc3c21	-14
COc1ccc(OCC(=O)N2CCC3(CC2)Nc2cc(C)ccc2-n2cccc23)cc1	31
CCCCN(CC)CCCNC(=O)C1=C(C)C(=O)OC12CCN(S(=O)(=O)CC)CC2	-6
CC(C)(C)c1ccc(C(=O)CCCN2CCC(OC(c3ccccc3)c3ccccc3)CC2)cc1	-86*
Cc1cnn(Cc2nc(-c3ccc(NC(=O)c4cc(F)cc(F)c4)cc3)oc2C)c1	87
Cc1ccc(OCC(=O)N2CCC(n3cc(CCO)nn3)CC2)cc1C	-38
CC(C)(C)c1ccc(O)c(CN2CCC(CN)C2)c1 (centres undefined)	-60
CC(=O)CC1N(C2CCCCCC2)C(=O)C2N(C3CCCCC3)C(=O)C3CC(=O)OC312 (centres undefined)	13
CCOC(=O)c1cnn(C)c1NS(=O)(=O)c1ccc(Cl)cc1	-62
O=C1c2ccccc2-c2n[nH]c3cccc1c23	-91*!
CS(=O)(=O)N1CCCC2(COCCN(c3cnccn3)C2)C1 (centres undefined)	0
CO[C@@H]1CN(C)C(=O)c2cc(NS(=O)(=O)c3cn(C)cn3)ccc2OC[C@@H](C)NC[C@@H]1C	-13
Cc1cccc(NC(=O)Cn2ncc3c(N4CCN(c5ccccn5)CC4)ncnc32)c1	88
CCc1ccc(S(=O)(=O)N2CCc3nc(-c4ccc(OC)cc4)sc3C2)cc1	-15
Cc1cccc(Nc2nc(-c3nnc(-c4ccccc4)o3)nc3ccccc23)c1C	-7
Cc1ccc(C(=O)N2CCC3(CC2)Nc2ccccc2-n2cccc23)cc1	22
O=C(Nc1ccc(N2C(=O)C3CC=CCC3C2=O)cc1Cl)c1cccs1 (centres undefined)	-2
CCOc1ccccc1C(=O)Nc1ccc(-c2nc(Cn3cc(C)cn3)c(C)o2)cc1	-45
SMILES	Tgondii IFNg
CN(Cc1cc(-c2ccccc2)on1)C(=O)CCC(=O)NC1CCCC1	5
COc1ccccc1-c1nc(Cn2c(=O)c3cccnc3n(-c3ccccc3OC)c2=O)c(C)o1	6
Nc1[nH]c(=O)ncc1F	-79*!
CCCSc1ncc(CN(C)CC2CCN(C(C)C)CC2)cn1	-10
O=Cc1ccc(N2CCCCC2)cc1	-3
COc1ccc(OCC2CCN(C(=O)C3CC(=O)N(Cc4cccnc4)C3)CC2)cc1 (centres undefined)	-7
CC(=O)N[C@@H](CSC/C=C(\C)CC/C=C(\C)CCC=C(C)C)C(=O)O	-22
O=C1COC2(CNCCOC2)CN1c1ccc(F)cc1 (centres undefined)	82
OCc1cc(-c2ccc(-c3ccn[nH]3)cc2)ccn1	58
O=C(O)CCCCCNS(=O)(=O)/C=C/c1ccccc1	0
Cc1nn(Cc2cccc3ccccc23)c(C)c1NC(=O)c1ccccn1	-2
O=C(O)C1CC(O)CN1 (centres undefined)	4
CO[C@@H]1CN(C)C(=O)c2cc(NC(=O)c3ccc(Oc4ccccc4)cc3)ccc2OC[C@H](C)NC[C@@H]1C	-97*
O=C(NC(c1nccs1)C1CCCN(Cc2cccc(F)c2)C1)c1ccccc1 (centres undefined)	20
CCN(CC)c1ncnc2c1cnn2CC(=O)NCc1ccc(F)cc1F	-104*
CC(C)Nc1nc(-c2nnc(-c3cccc(Cl)c3)o2)nc2ccccc12	-40
COc1ccc(C(=O)N2CCc3c([nH]c4ccccc34)C2c2ccc(Cl)cc2)cc1OC (centres undefined)	12
Cn1ncc2c(NCCN3CCOC3=O)nc(C(C)(C)C)nc21	-9
CN(Cc1cccc2ncccc12)C(=O)c1cccc(C2CCNC2)c1 (centres undefined)	4
Cc1nnc(N2CCC(C3CCCCN3S(C)(=O)=O)CC2)c2ccccc12 (centres undefined)	-2
CN1CCN(c2cc(C(=O)NCCS(=O)(=O)c3ccc(F)cc3)ccn2)CC1	-24
CCC(C)(C)NC(=O)CN1CCC2(CC1)c1ccccc1[C@@H](OC)[C@@H]2O	5
Cn1c(N)c(Sc2nc3ccccc3s2)c(=O)[nH]c1=O	4
Cc1oc(-c2ccc(C(=O)NCc3ccc(OC(C)C)cc3)cc2)nc1CN1CCc2ccccc21	-88*
CCN1CCC2(CC1)OC(=O)C(C)=C2C(=O)Nc1ccccc1C	100
CC(C)c1nc2cc(NC(=O)c3ccc(OCCN4CCCC4=O)cc3)ccc2n1C	-25
COCCn1nnnc1C(C(C)C)N1CCN(C2CCCCC2)CC1 (centres undefined)	-8
COC(=O)Nc1cc(C)n(-c2ccccc2)n1	-44
